Shiga toxin inh = blocks Shiga toxin action in Vero cells. Vero cells, Shiga toxin protein synthesis inhibition reporter. inhibition, % at 38.7 µM. actives 9.2% (n = 290,000); in the data active means inhibition mostly above about 28%, no sharp cut-off; inactive means mostly below about 43%; further: 0% is about no effect
LmPK inh = LmPK (Leishmania mexicana) enzyme inhibition; Q27686; Potency, µM (titrated, usually from 57.5 µM), without a hit: at the highest dose activity change, negative = inhibition, actives largely listed as inhibitors; actives 0.37% (n = 290,000); purified LmPK, Kinase-Glo ATP luminescence, 1 h; further: potency means the concentration at half of the fitted maximal effect; on the % scale 0 is the no-effect control and ±100 the full control effect
Target sequence (Q27686 whole entry, looked up): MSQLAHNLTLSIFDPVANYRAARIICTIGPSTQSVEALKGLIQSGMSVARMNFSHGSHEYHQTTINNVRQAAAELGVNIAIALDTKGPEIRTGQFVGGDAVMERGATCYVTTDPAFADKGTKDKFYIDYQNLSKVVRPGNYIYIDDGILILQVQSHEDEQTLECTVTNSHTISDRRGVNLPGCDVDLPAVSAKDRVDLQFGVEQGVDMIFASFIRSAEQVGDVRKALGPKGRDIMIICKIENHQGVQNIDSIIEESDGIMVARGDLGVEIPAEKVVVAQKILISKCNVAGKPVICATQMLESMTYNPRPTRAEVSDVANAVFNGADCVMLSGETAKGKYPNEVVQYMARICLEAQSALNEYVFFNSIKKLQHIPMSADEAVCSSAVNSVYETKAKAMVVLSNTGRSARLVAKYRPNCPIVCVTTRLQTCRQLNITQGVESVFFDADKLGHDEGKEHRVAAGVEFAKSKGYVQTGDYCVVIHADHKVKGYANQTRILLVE
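Purified LmPK (0.1 nM) converted ADP (0.1 mM) to ATP with PEP (0.5 mM) in imidazole buffer pH 7.2 with KCl and MgCl2, 1 h at room temperature. ATP was read by Kinase-Glo luminescence; data normalized to uninhibited and no-enzyme controls.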
NS1 function inh = inhibitors of influenza NS1 protein function; Potency, µM (doses to about 46.1 µM), inactives show at the top dose activity, positive = more growth; actives 0.4% (n = 270,000); calls by dose curve; further: potency means the concentration at half of the fitted maximal effect; actives are rising curves; nearly all actives have a fitted effect of over 50% in size
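Growth recovery, yeast-based: influenza A NS1 expressed in S. cerevisiae causes slow growth, and suppressors are detected by OD600. The parent strain without NS1 is used as positive control.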
CHX counter = affects cycloheximide protein synthesis inhibition readout, counter-screen; cell reporter, cycloheximide protein synthesis inhibition counterscreen; max response, %; actives 12% (n = 300,000); AID 2314; in the data active means max response mostly above about 13%, no sharp cut-off; inactive means mostly below about 14%; further: read at 38.3 µM for the half of the compounds with a filed dose; 0% is about no effect
Giardia FBPA inh-1 = inhibitors of Giardia lamblia fructose-1,6-bisphosphate aldolase | purified Giardia FBPA | Potency, µM (top dose mostly 59.6 µM), inactives show at the top dose activity, negative = inhibition, actives largely listed as inhibitors | actives 0.71% (n = 290,000) | AID 2451; further: potency means the concentration at half of the fitted maximal effect; on the % scale 0 is the no-effect control and ±100 the full control effect; nearly all actives have a fitted effect of over 55% in size
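40 nM FBPA preincubated 10 min at RT with compound (up to 57.5 uM final), then substrate plus GAPDH/TPI/NAD/arsenate coupling and diaphorase/resazurin added. Fluorescence read after 20 min at RT, 525/598 nm.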
Giardia growth = inhibitors of Giardia lamblia growth | shares compounds with Giardia FBPA inh-1 | Giardia lamblia trophozoite growth inhibition | Potency, µM (series often up to 57.5 µM), for the others: at the highest dose activity change, negative = inhibition, hits mostly inhibitors | actives 5% (n = 1,500) | AID 2785;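 further: potency means the concentration at half of the fitted maximal effect; trophozoites exposed to compound for 48 h at 37 °C; on the % scale 0 is the no-effect control and ±100 the full control effect; nearly all actives have a fitted effect of over 70% in size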
Mammal cell tox = counter-screen for Giardia aldolase inhibitors: mammalian cell toxicity | shares compounds with Giardia FBPA inh-1 | mammalian cell viability counter-screen, qHTS | Potency, µM (highest dose often 57.5 µM), without a hit: at the top dose viability change, negative = toxicity, most hits filed as inhibitors | actives 4% (n = 1,500) | AID 2786;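 further: Chinese hamster ovary cells used as mammalian cytotoxicity surrogate; viability measured as cellular ATP by luminescence; potency means the concentration at half of the fitted maximal effect; compound exposure lasted 48 h before reading; on the % scale 0 is the no-effect control and ±100 the full control effect; nearly all actives have a fitted effect of over 60% in size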
Giardia FBPA inh-2 = confirmation of Giardia fructose-bisphosphate aldolase inhibitors | purified Giardia aldolase enzyme activity, qHTS | actives 5% (n = 1,500) | shares compounds with Giardia FBPA inh-1 | Potency, µM (doses to about 57.5 µM), inactives show at the top dose activity change, negative = inhibition, most hits filed as inhibitors; further: potency means the concentration at half of the fitted maximal effect; on the % scale 0 is the no-effect control and ±100 the full control effect; nearly all actives have a fitted effect of over 45% in size
Rabbit FBPA inh = rabbit FBP aldolase inhibition by Giardia aldolase hits; Rabbit muscle FBPA enzyme inhibition, selectivity counter-screen; shares compounds with Giardia FBPA inh-1; Potency, µM (highest dose often 57.5 µM), inactives show at the highest dose activity, negative = inhibition, usual class: inhibitors; actives 4% (n = 1,500); further: potency means the concentration at half of the fitted maximal effect; on the % scale 0 is the no-effect control and ±100 the full control effect; nearly all actives have a fitted effect of over 60% in size
GAPDH coupling = counter-screen for Giardia aldolase inhibitors: GAPDH coupling enzyme; shares compounds with Giardia FBPA inh-1; GAPDH coupling enzyme counterscreen, biochemical, qHTS; Potency, µM (doses to about 57.5 µM), for inactives: top-dose activity change, negative = inhibition, actives largely listed as inhibitors; actives 6% (n = 1,500); further: potency means the concentration at half of the fitted maximal effect; on the % scale 0 is the no-effect control and ±100 the full control effect; nearly all actives have a fitted effect of over 55% in size
The depositor's hits bear a star; [ ] = another dose, or the depositor's remark. Rows were chosen to be rich in hits. Some 14% of all compounds tested hit in one or more screens of this group. Unless noted, the call rests on the fitted dose curve; in most records, active means well fitted curve in the direction sought with a large enough effect; inconclusive means small, poorly fitted or top-dose-only effect, or another doubt; inactive means no such curve, though single readings can be large; an effect the other way counts as inactive or inconclusive.

CCOc1ccc(-n2c(O)c(N=Nc3c(C)n(C)n(-c4ccccc4)c3=O)c(=O)[nH]c2=O)cc1 was read as Shiga toxin inh 8, LmPK inh 1%, NS1 function inh -2%, CHX counter 3, Giardia FBPA inh-1 16µM*, Giardia growth inconclusive, Mammal cell tox 7%, Giardia FBPA inh-2 2%, Rabbit FBPA inh -14% and GAPDH coupling -13%.
Cc1c(-c2ccc(F)cc2)nc(N)c(C#N)c1-c1cccs1 was read as Shiga toxin inh -18, LmPK inh 3%, NS1 function inh -5%, CHX counter 0 and Giardia FBPA inh-1 5%.
Screening CCCOc1ccccc1/C=C1\SC(N)=NC1=O returned Shiga toxin inh -8, LmPK inh -7%, NS1 function inh -8%, CHX counter 2 and Giardia FBPA inh-1 -1%.
O=C(NCc1cccnc1)c1ccc(NC(=O)c2ccco2)cc1 was read as Shiga toxin inh -2, LmPK inh -3%, NS1 function inh 25%, CHX counter 12 and Giardia FBPA inh-1 10%.
`Nn1c(SCC(=O)Nc2cccc(C(F)(F)F)c2)nncc1=O` gave Shiga toxin inh -2, LmPK inh -10%, NS1 function inh inconclusive, CHX counter -2, Giardia FBPA inh-1 25µM*, Giardia growth -9%[10.4 µM], Mammal cell tox -8%, Giardia FBPA inh-2 -4%, Rabbit FBPA inh -7% and GAPDH coupling 0%.
For CCc1cccc2c1NC(=O)C21OCCO1 the results were Shiga toxin inh -10, LmPK inh -1%, NS1 function inh 1%, CHX counter -7 and Giardia FBPA inh-1 5%.
`CCC(C)Nc1nc2ccccc2n2c(C)nnc12` (centres undefined) gave Shiga toxin inh -11, LmPK inh -1%, NS1 function inh -5%, CHX counter -2 and Giardia FBPA inh-1 0%.
Screening CCCCOc1c(Br)cc(CNCCCN2CCOCC2)cc1OC returned Shiga toxin inh -7, LmPK inh -2%, NS1 function inh 17%, CHX counter 1, Giardia FBPA inh-1 20µM*, Giardia growth inconclusive, Mammal cell tox -9%, Giardia FBPA inh-2 3%, Rabbit FBPA inh 3% and GAPDH coupling 8%.
Screening CCCCOc1ccc(C2(C)NC(=O)NC2=O)cc1 (centres undefined) returned Shiga toxin inh 10, LmPK inh -1%, NS1 function inh 13%, CHX counter -1 and Giardia FBPA inh-1 -3%.
`COCCN(C(=O)CCC(=O)Nc1ccccn1)C(C(=O)NCCC(C)C)c1ccc(C)cc1` (centres undefined) gave Shiga toxin inh -20, LmPK inh -3%, NS1 function inh -2% and CHX counter -7.
`O=[N+]([O-])c1cc(F)c2cccnc2c1O` gave Shiga toxin inh 19, LmPK inh 2%, NS1 function inh -86%, CHX counter 2, Giardia FBPA inh-1 20µM*, Giardia growth inconclusive, Mammal cell tox -19%, Giardia FBPA inh-2 inconclusive, Rabbit FBPA inh inconclusive and GAPDH coupling 32µM*.
COC(=O)c1ccc(OC)c(CN2CCCN(Cc3ccc(F)cc3)S2(=O)=O)c1 was read as Shiga toxin inh -4, LmPK inh 8%, NS1 function inh 15%, CHX counter 4 and Giardia FBPA inh-1 8%.
For CC(C)CCC(C)NC(=O)CN1C(=O)NC(C)(c2ccc3ccccc3c2)C1=O (centres undefined) the results were Shiga toxin inh -38, LmPK inh -6%, NS1 function inh 26% and CHX counter -3.
`NC(=S)N=Nc1ccc(NN=C(N)N)cc1` gave Shiga toxin inh 2, LmPK inh -6%, NS1 function inh -85%, CHX counter -2, Giardia FBPA inh-1 10µM*, Giardia growth 22%, Mammal cell tox -3%, Giardia FBPA inh-2 inconclusive, Rabbit FBPA inh inconclusive and GAPDH coupling inconclusive.
COc1cccc(N=Nc2c(C)[nH]n(-c3ccccc3)c2=O)c1 was read as LmPK inh 3%, NS1 function inh 0%, CHX counter 2, Giardia FBPA inh-1 3.5µM*, Giardia growth -16%[38.3 µM], Mammal cell tox -3%, Giardia FBPA inh-2 -11%, Rabbit FBPA inh 5% and GAPDH coupling -5%.
S=C(NCCc1c[nH]c2ccccc12)NC1CCCCC1 was read as Shiga toxin inh 60, LmPK inh 1%, CHX counter 16 and Giardia FBPA inh-1 -1%.
Screening COc1ccc(NC(=O)COC(=O)C2CC(=O)N(c3ccc(C)cc3)C2)cc1 (centres undefined) returned Shiga toxin inh -7, LmPK inh -3%, NS1 function inh -7%, CHX counter 3 and Giardia FBPA inh-1 9%.
Screening CC1(C)Nc2ccccc2C(=O)N1NC(=O)c1ccccc1 returned Shiga toxin inh -4, LmPK inh -3%, CHX counter 2 and Giardia FBPA inh-1 3%.
For Fc1ccccc1CN1CCN(c2ncccn2)CC1 the results were Shiga toxin inh -4, LmPK inh -1%, NS1 function inh -3%, CHX counter -1, Giardia FBPA inh-1 25µM*, Giardia growth 25%, Mammal cell tox 13%, Giardia FBPA inh-2 5%, Rabbit FBPA inh 0% and GAPDH coupling -18%.
`COC(=O)c1ccc2c(c1)N(C)CCS2` gave Shiga toxin inh 8, LmPK inh 0%, NS1 function inh -7%, CHX counter -1 and Giardia FBPA inh-1 -4%.
Screening c1cc2c(cc1NC1CCCCCC1)OCO2 returned Shiga toxin inh 11, LmPK inh -10%, NS1 function inh 1%, CHX counter 16*, Giardia FBPA inh-1 25µM*, Giardia growth 98%, Mammal cell tox -6%, Giardia FBPA inh-2 7.1µM*, Rabbit FBPA inh inconclusive and GAPDH coupling -30%.
COc1ccc(N(CC(=O)NCCSCc2ccco2)S(=O)(=O)c2ccccc2)cc1Cl was read as Shiga toxin inh 9, LmPK inh -8%, NS1 function inh 11%, CHX counter -2 and Giardia FBPA inh-1 9%.
Screening O=C(Nc1ccc2nc3n(c(=O)c2c1)CCCCC3)C(=O)N1CCN(c2ccccc2)CC1 returned Shiga toxin inh -3, LmPK inh -7%, NS1 function inh 1%, CHX counter 1 and Giardia FBPA inh-1 3%.
